High-throughput results as filed in PubChem.
GDH-TPI counter-1 = GDH-TPI coupled enzyme inhibition counter-screen. GDH-TPI coupled enzyme counterscreen, NADH absorbance. inhibition, % at 4.8 µM. 1.2% of 360,000 active; in the data active = inhibition above about 30%;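 note: 0% = DMSO wells and 100% = wells lacking the enzyme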
FBA Mtb inh = Mtb fructose-bisphosphate aldolase inhibition; AID 588726; inhibition, % at 1 µM; 2.3% of 360,000 active; purified M. tuberculosis FBA, fluorescence read-out; P9WQA3;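 note: 0% = vehicle and 100% = reference inhibitor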
Target sequence (P9WQA3 whole entry, looked up): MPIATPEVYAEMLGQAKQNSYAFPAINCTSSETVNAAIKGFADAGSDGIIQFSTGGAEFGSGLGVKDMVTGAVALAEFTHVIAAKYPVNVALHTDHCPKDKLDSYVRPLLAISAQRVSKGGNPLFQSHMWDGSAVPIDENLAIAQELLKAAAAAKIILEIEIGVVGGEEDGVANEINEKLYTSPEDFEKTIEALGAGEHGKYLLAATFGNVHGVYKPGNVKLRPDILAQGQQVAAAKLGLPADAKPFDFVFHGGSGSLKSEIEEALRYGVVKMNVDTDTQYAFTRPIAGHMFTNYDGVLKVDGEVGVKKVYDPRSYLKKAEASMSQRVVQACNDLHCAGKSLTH
BH1578 lux ind = inducers of Vibrio cholerae quorum light production without autoinducers | 0.16% of 350,000 active | V. cholerae BH1578 lux reporter, luminescence, 6 h | AID 588436 | activation, % at 18.7 µM; in the data active = activation mostly above about 9.7%, no sharp cut-off
Mtb UGM inh = blocks M. tuberculosis UGM enzyme; P9WIQ1; purified UGM, fluorescence polarization probe displacement; inhibition, % at 10 µM; 0.06% of 320,000 active; AID 504406; in the data active = inhibition above about 10%, passing the limit was not always enough
Rv3671c protease = inhibitors of M. tuberculosis serine protease Rv3671c; inhibition, % at 5.96 µM; AID 2606; 0.048% of 320,000 active; in the data active = inhibition above about 38%;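 note: extracellular domain of Rv3671c used as enzyme; 0% = enzyme with DMSO and 100% = no enzyme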
RecA intein inh = inhibitors of M. tuberculosis RecA intein splicing. P9WHJ3. cell-free RecA intein splicing, fluorescence. inhibition, % (no concentration beside the values). 0.75% of 290,000 active. AID 2221; in the data active = inhibition above about 30%;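 note: 0% = vehicle wells and 100% = reference inhibitor control wells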
Mtb FBA inh conf = Mtb FBA inhibition, confirmed | shares compounds with FBA Mtb inh | purified M. tuberculosis FBA, fluorescence read-out | inhibition, % at 1 µM | 78% of 5,600 active;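 note: 0% = vehicle wells and 100% = reference inhibitor wells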
GDH-TPI counter-2 = inhibits GDH-TPI coupling enzymes, flagging Mtb FBA hits | GDH-TPI coupled enzyme counterscreen, fluorescence | inhibition, % at 1 µM | shares compounds with FBA Mtb inh | 81% of 5,600 active; in the data active = inhibition above about 10%
The depositor's hits bear a star; i = inactive; x = no result given; + = active, no number. Shown are actives, neighbours in structure and some others; about 4.1% of the full set was active somewhere. Cut-off read from the data, not from the text of the source, unless noted: active = inhibition above about 27%; inactive = the rest.

SMILES | GDH-TPI counter-1 | FBA Mtb inh | BH1578 lux ind | Mtb UGM inh | Rv3671c protease | RecA intein inh | Mtb FBA inh conf | GDH-TPI counter-2
CCC(C)Sc1ccc(-c2nc3ccc(C)cn3c2NCc2ccccc2)cc1 (stereo unspecified) | 15 | 38* | 1 | x | 6 | x | 94* | 75*
CCNC(=S)Nc1cccc(NC(=O)c2ccccc2O)c1 | 5 | 37* | i | 1 | 1 | 1 | 3 | -4
C=CCn1c(=NC(=O)c2ccc(S(=O)(=O)N3CCc4ccccc4C3)cc2)sc2cc(S(N)(=O)=O)ccc21 | 26 | 26 | i | -1 | -46 | 7 | x | x
CCN(CC)C(=O)Cn1cc(C(=O)C(=O)NCc2ccccn2)c2ccccc21 | 19 | 2 | -1 | 0 | 3 | -5 | x | x
CCc1nnc(NC(=O)CSc2nnc(C)c(=O)n2N)s1 | -4 | 1 | 0 | 2 | -12 | -1 | x | x
CN1CCN(CCCNC(=O)c2ccc(/C=C3\Oc4ccccc4N(Cc4ccccc4F)C3=O)cc2)CC1 | 17 | 55* | -5 | -1 | -77 | -54 | -1 | -4
Cc1c(O)c2ccccc2n(-c2ccccc2)c1=O | 16 | 47* | 0 | 3 | 0 | 0 | 77* | 54*
COc1ccc2c(c1)nc(NCCO)n2C | -6 | 37* | 0 | 2 | 1 | -3 | 187* | 170*
COc1cccc(N2C(=O)NC(=O)/C(=C/c3ccc4c5c(cccc35)CC4)C2=O)c1 | x | x | x | 2 | -20 | -4 | x | x
Cc1cc(=O)oc2cc(OCC(=O)NCCCn3ccnc3)ccc12 | 11 | 17 | -3 | 2 | -8 | -2 | x | x
CC(C)(C)c1cc(NC(=O)COC(=O)c2ccccc2O)n(-c2ccccc2)n1 | -4 | 4 | i | x | x | x | x | x
COCc1cc(C)nc(N2CCCCC2)c1C#N | -3 | 11 | x | 4 | 3 | -1 | x | x
Cc1ccc(NS(=O)(=O)Cc2ccccc2)nc1 | 4 | 60* | 0 | 0 | 9 | 1 | 171* | 142*
CCOC(=O)c1sc2nc(C)nc(NCCc3ccccn3)c2c1C | 3 | 71* | i | 1 | -2 | 2 | 22 | 12*
Cc1ccccc1-c1nnnn1C1CCS(=O)(=O)C1 (stereo unspecified) | 0 | -2 | 0 | -1 | -11 | 0 | x | x
CCOC(=O)/C=C/C(=O)Nc1ccc(S(=O)(=O)Nc2nccs2)cc1 | 11 | 2 | -1 | -2 | -4 | 0 | x | x
COC(=O)C1=C(C)NC(=O)C1(Nc1nccs1)C(F)(F)F (stereo unspecified) | 7 | -1 | i | 0 | -1 | -1 | x | x
CCN(Cc1cccs1)C(=O)CN1C(=O)NC(c2ccccc2)(c2ccccc2)C1=O | 10 | 4 | 0 | -2 | -1 | x | x | x
O=C(CC[C@H]1O[C@@H](n2cnc3c(NC(=O)c4ccccc4)ncnc32)[C@H](O)[C@@H]1O)NCc1ccccn1 | x | 4 | x | x | x | x | x | x
O=C(NC1CCCCCC1)c1cc(=O)[nH]c2ccc(S(=O)(=O)N3CCOCC3)cc12 | 6 | -3 | -1 | 0 | 7 | -2 | x | x
COc1cc(OC)cc(C(=O)N(Cc2ccco2)c2c(N)n(Cc3ccccc3)c(=O)[nH]c2=O)c1 | 6 | 1 | i | x | x | x | x | x
Cc1cc(N2CCOCC2)nc2ccc(NC(=O)C3CCC(C)CC3)cc12 (stereo unspecified) | 9 | 9 | 2 | 4 | 1 | -1 | x | x
COc1ccccc1-c1nc(C#N)c(N2CCc3ccccc3C2)o1 | 14 | 106* | i | -3 | 5 | -2 | -5 | -5
CCOC(=O)c1[nH]c2cc3c(cc2c1NC(=O)CN1CCC2(CC1)OCCO2)OCO3 | 28 | 106* | i | -3 | 2 | -3 | 6 | 8
CCOc1ncnc2c1[nH]c1ccccc12 | 14 | 37* | i | 0 | 4 | 1 | 35* | 28*
SMILES | GDH-TPI counter-1 | FBA Mtb inh | BH1578 lux ind | Mtb UGM inh | Rv3671c protease | RecA intein inh | Mtb FBA inh conf | GDH-TPI counter-2
N#CC1=C(O)C(c2ccccc2)n2c1nc(=O)c1ccccc12 (stereo unspecified) | 14 | 85* | 1 | -1 | 4 | 3 | 137* | 129*
CCNC(=S)N(CCCN(CC)CC)Cc1cc2cc3c(cc2[nH]c1=O)OCO3 | 22 | 24 | 0 | 0 | -3 | -6 | x | x
CCOC(=O)C1CCN(C(=O)c2cnn3c(C)cc(C)nc23)CC1 | 10 | 35* | i | 1 | -10 | 0 | 76* | 55*
COc1ccc(NC(=O)C2Cc3c(-c4ccc5c(c4)OCO5)ccnc3O2)cc1OC (stereo unspecified) | 6 | 48* | i | x | x | x | 27* | 19*
Cc1ccc2[nH]c3c(c2c1)CCCC3C(N)=O (stereo unspecified) | 8 | 4 | 0 | -1 | -20 | -7 | x | x
O=C1CN(C(=O)C2CCC(=O)N(CCc3ccc(Cl)cc3)C2)CCN1 (stereo unspecified) | 0 | -1 | i | -2 | -7 | 1 | x | x
CCOc1ccc(S(=O)(=O)N2CCN(C(=O)c3ccccc3Cc3ccccc3)CC2)cc1 | 1 | -2 | -4 | 1 | 7 | -2 | x | x
CCCNC(=O)COC(=O)c1cc2c(=O)n3ccccc3nc2s1 | 5 | 76* | 0 | 1 | 7 | -208 | 10 | 3
FC(F)(F)c1ccc(Sc2nnc(-c3cccs3)n2CC2CCCO2)nc1 (stereo unspecified) | 6 | 83* | 4 | -2 | 6 | -1 | 99* | 69*
Cc1c(Cc2ccccc2)c(=O)oc2cc(OCC(=O)NCC(O)c3ccccc3)ccc12 (stereo unspecified) | 12 | 79* | 0 | 1 | 1 | 1 | + | +
Cc1ccc(C(=O)N/N=C/c2cccnc2)cc1Cl | 5 | 4 | -5 | x | x | x | x | x
COc1ccc(C2=NN(c3ccccc3)C(c3ccc(OC)c(OC)c3)C2)cc1 (stereo unspecified) | 11 | 80* | i | -3 | 14 | 3 | 53* | 51*
Cc1cc(C)c(C#N)c(N2CCCC(C(N)=O)C2)n1 (stereo unspecified) | -3 | 57* | x | -1 | 2 | -4 | + | +
Cc1ccc2[nH]c(C(=O)N3CCCCC3)cc2c1 | 3 | 3 | 1 | -1 | -1 | -1 | x | x
Cc1oc2c(CN3CCCC3)c(O)ccc2c(=O)c1-c1ccc(Br)cc1 | 7 | 89* | 3 | -1 | -3 | -2 | + | +
Cc1ccc(NC(=S)NC2CCN(Cc3ccccc3)CC2)cc1C | 1 | 2 | 0 | 2 | -3 | 3 | x | x
Cc1csc2ncc(C(=O)NC(C)c3ccccc3)c(=O)n12 (stereo unspecified) | 22 | 63* | i | 3 | -3 | 1 | 199* | 159*
